High-throughput results: PubChem, National Center for Advancing Translational Sciences (NCATS)
AMA1-RON2 inh: inhibitors of Plasmodium falciparum AMA1-RON2 interaction; AlphaScreen AMA1-biotinylated RON2 peptide binding; Potency, µM (highest dose often 58.2 µM), for the others: at the highest dose activity change, negative = inhibition, hits mostly inhibitors; 0.2% of 360,000 active;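 note: 0% = vehicle wells and -100% = peptide control; nearly all actives have a fitted effect of over 45% in size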
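AMA1 (3D7) with his tag at 25 nM final met compounds first, then biotinylated RON2 peptide at 25 nM; detection used donor plus acceptor beads, 10 µg/mL apiece, read by AlphaScreen after 30 min at room temperature.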
LmPK inhibitor: LmPK (Leishmania mexicana) enzyme inhibition | Q27686 | purified LmPK, Kinase-Glo ATP luminescence, 1 h | Potency, µM (top dose mostly 57.5 µM), without a hit: at the top dose activity change, negative = inhibition, usual class: inhibitors | 0.37% of 290,000 active | AID 1721
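Pyruvate kinase activity monitored as ATP production (luciferase luminescence). Conditions: 0.1 nM enzyme, 0.5 mM PEP, 0.1 mM ADP, 1 h, RT; normalized against uninhibited and no-enzyme wells.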
FBPA Giardia inh: blocks Giardia fructose-bisphosphate aldolase activity; Potency, µM (top dose mostly 59.6 µM), without a hit: at the highest dose activity, negative = inhibition, most hits filed as inhibitors; purified Giardia FBPA; 0.71% of 290,000 active; AID 2451; A8B2U2; note: nearly all actives have a fitted effect of over 55% in size
Target sequence (A8B2U2 whole entry, looked up): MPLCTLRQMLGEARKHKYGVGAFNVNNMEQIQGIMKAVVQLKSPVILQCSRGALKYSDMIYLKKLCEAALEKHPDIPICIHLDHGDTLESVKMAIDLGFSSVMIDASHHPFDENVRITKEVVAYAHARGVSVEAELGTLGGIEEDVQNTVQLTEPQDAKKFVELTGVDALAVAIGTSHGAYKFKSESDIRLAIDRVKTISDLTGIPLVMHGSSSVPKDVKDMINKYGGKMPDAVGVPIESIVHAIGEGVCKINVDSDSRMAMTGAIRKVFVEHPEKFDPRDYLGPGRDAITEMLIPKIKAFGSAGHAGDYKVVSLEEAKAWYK
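Giardia FBPA (40 nM reagent) was preincubated 10 min at RT with compound (up to 57.5 uM final), then substrate plus GAPDH/TPI/NAD/arsenate coupling system with diaphorase/resazurin was added; resorufin fluorescence (525/598 nm) was read after 20 min.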
AmpC detergent: inhibitors of E. coli AmpC beta-lactamase with detergent. AmpC hydrolysis of nitrocefin, absorbance 480 nm, 0.01% Triton. 0.041% of 370,000 active. AID 485294. Potency, µM (titrated, usually from 114 µM), without a hit: top-dose activity change, negative = inhibition, most hits filed as inhibitors;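 note: 0% = no-compound wells and -100% = no-enzyme wells; nearly all actives have a fitted effect of over 25% in size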
Target sequence (P00811 whole entry, looked up): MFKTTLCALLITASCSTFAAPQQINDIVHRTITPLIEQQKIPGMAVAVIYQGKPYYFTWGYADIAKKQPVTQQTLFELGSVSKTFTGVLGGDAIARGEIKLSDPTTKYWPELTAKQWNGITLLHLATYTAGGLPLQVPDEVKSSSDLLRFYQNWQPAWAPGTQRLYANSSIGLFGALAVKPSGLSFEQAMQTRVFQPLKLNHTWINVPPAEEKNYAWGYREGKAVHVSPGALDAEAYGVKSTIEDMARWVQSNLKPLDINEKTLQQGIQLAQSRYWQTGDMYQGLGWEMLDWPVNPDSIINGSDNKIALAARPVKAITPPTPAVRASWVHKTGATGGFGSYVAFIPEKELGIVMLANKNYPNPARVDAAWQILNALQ
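AmpC (5.3 nM in the dispensed reagent) in 20 mM phosphate pH 7.0 with 0.01% (detergent screen) or 0.0001% Triton X-100 was preincubated with compounds for 15 min at room temperature. Nitrocefin was then added from an 800 uM solution, and hydrolysis was followed at 480 nm.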
AmpC no deterg: AmpC beta-lactamase inhibition without detergent. P00811. AmpC nitrocefin hydrolysis, absorbance 480 nm, 0.0001% Triton. Potency, µM (series often up to 57.1 µM), inactives show at the highest dose activity change, negative = inhibition, actives largely listed as inhibitors. 0.52% of 330,000 active;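 note: plate controls were no compound for no effect and no enzyme for full effect; nearly all actives have a fitted effect of over 20% in size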
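AmpC (5.3 nM in the dispensed reagent) in 20 mM phosphate pH 7.0 with 0.01% (detergent screen) or 0.0001% Triton X-100 was preincubated with compounds for 15 min at room temperature. Nitrocefin was then added from an 800 uM solution, and hydrolysis was followed at 480 nm.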
Starred values were filed as active, the others as inactive; ? = inconclusive; . = no result given; [ ] = dose if it differs, or a comment. This is a sample that favours compounds with a hit; in the whole collection about 1.3% have one here. Calls come from the whole dose curve; as a rule, active = well fitted curve in the direction sought with a large enough effect; inconclusive = small, poorly fitted or top-dose-only effect, or another doubt; inactive = no such curve, though single readings can be large; an effect the other way counts as inactive or inconclusive. Unless noted, % is set by controls: 0 for no effect and ±100 for the full control effect; potency is the fitted concentration of half-maximal effect.

SMILES	AMA1-RON2 inh	LmPK inhibitor	FBPA Giardia inh	AmpC detergent	AmpC no deterg
Cc1c(NC(=O)/C(C#N)=C/c2ccccc2)c(=O)n(-c2ccccc2)n1C	-9.8%	6.2%	1.7%	2.0%	82.6%
O=C(Nc1cccc(NC(=O)c2cccs2)c1)c1ccc2c(c1)OCO2	6.9%	-14.7%	-8.1%	?	10µM*
CCCCCCCCCCCCCCOc1ccc(C(=O)O)o1	.	.	11.2%	.	.
COc1ccc(NC(=O)CSc2nnc(-c3ccccn3)n2N)cc1Cl	-10.6%	-1.5%	1.3%	-9.6%	-25.2%
Clc1cccc(Cl)c1OCCCCN1CCCCC1	?	-0.1%	?	?	29.7%
COc1ccc(-n2c(CCC(=O)O)ccc2-c2ccccc2)c(OC)c1	.	.	.	-6.2%	.
Cc1ccccc1NC(=O)C(C)OC(=O)C1CCCO1 (configuration not stated)	1.1%	.	.	.	.
CCOc1ccc(NC(=O)C(C)Sc2nnc(C)n2C)cc1 (configuration not stated)	-0.7%	-1.6%	0.3%	?	3.55µM*
CCCCCc1cc(=O)oc2c(C(CCN3CCN(c4ccccc4)CC3)c3ccc(N(C)C)cc3)c(OC)cc(OC)c12 (configuration not stated)	11.2µM*	2.7%	4.0%	-4.2%	78.5%
Cc1cc(C(=O)CSc2nncs2)c(C)n1Cc1ccco1	22.4µM*	1.0%	-15.7%	7.2%	-24.2%
CCOC(=O)c1ccc(N/C=C/C(=O)c2ccco2)cc1	-6.5%	14.1µM*	3.1%	3.1%	1.3%
CCCCC(NC(C)=O)c1nc2ccccc2[nH]1 (configuration not stated)	-2.0%	-0.4%	-19.9%	7.9%	39.8µM*
NS(=O)(=O)c1ccc(NC(=O)/C=C/c2cn(-c3ccccc3)nc2-c2cccc(Cl)c2)cc1	-19.9%	-0.6%	-13.6%	-8.7%	2.51µM*
COc1ccc(Nc2nnc(SCC(=O)c3cc4ccccc4o3)s2)cc1	59.0%	-0.4%	-26.3%	-7.4%	-49.6%
O=C(Cn1c(=O)sc2ccccc21)NCc1ccccn1	14.2%	0.2%	0.6%	?	44.7µM*
COc1cccc(/C(O)=C/c2nc3ccc(C(=O)NCCc4cccc(C)c4)cc3[nH]c2=O)c1	119.6%	0.7%	5.6%	?	11.2µM*
COc1ccc(C2=NN(S(C)(=O)=O)C(c3cn(-c4ccccc4)nc3-c3cccs3)C2)cc1 (configuration not stated)	.	.	.	0.7%	.
COc1cccc(C=Nc2cc(C)cc(C)c2)c1O	22.1%	-14.8%	-1.4%	-12.3%	-15.3%
CCOC(=O)c1c(N)sc(C(=O)Nc2ccc3c(c2)OCO3)c1C	-14.2%	5.01µM*	-0.1%	-4.4%	-11.8%
Nc1cc(-c2ccncc2)c[nH]c1=O	8.1%	8.8%	1.77µM*	?	-16.4%
Cc1cc(NC(=O)CSc2nc(CC(C)(C)C)nc3c2c(=O)n(C)c(=O)n3C)no1	3.3%	-0.2%	3.4%	-12.6%	39.8µM*
O=C1C=C(N2CCOCC2)c2ccccc2C1=O	-22.0%	-1.4%	?	?	-17.2%
Cc1cc(C)nc(N2N=C(c3ccccc3)CC2=O)n1	146.3%	-4.3%	-23.9%	6.0%	-0.8%
CSc1ccc(CN2CCSCC2)cc1	-12.3%	-3.5%	?	-11.3%	-19.8%
COc1ccc2[nH]c3c(=O)n(CCCCC(=O)N4CCC(C(N)=O)CC4)c(=S)[nH]c3c2c1	49.2%	3.98µM*	-4.7%	-5.0%	-22.6%
SMILES	AMA1-RON2 inh	LmPK inhibitor	FBPA Giardia inh	AmpC detergent	AmpC no deterg
O=c1c2c3c(sc2[nH]c(=S)n1Cc1ccco1)CCC3	109.4%	-10.6%	-20.5%	3.1%	20µM*
O=C(NNC(=S)NC(=O)c1ccccc1[N+](=O)[O-])c1ccccc1O	0.708µM*	3.1%	22.8%	4.5%	-23.0%
COc1ccc(N2CCN(CC(O)COc3cc(C)ccc3C)CC2)cc1 (configuration not stated)	-19.1%	2.4%	?	2.7%	57.1%
Cc1n[nH]c(C)c1Sc1ccccc1N=Cc1cc(Cl)cc([N+](=O)[O-])c1O	17.8%	-6.5%	-14.9%	1.1%	-9.9%
CC1CCN(S(=O)(=O)c2ccc(NC(=O)CSc3nnnn3C)cc2)CC1	-2.1%	0.1%	-1.3%	-4.6%	0.159µM*
O=C(NCCO)c1ccc2nc(-c3ccco3)c(-c3ccco3)nc2c1	?	3.7%	?	2.0%	-7.3%
O=C(N/N=C/c1ccccn1)c1sc2ccccc2c1Cl	55.7%	3.8%	5µM*	3.4%	-11.5%
CC(=N/O)/C(C)=N\NC(=O)c1ccccn1	80.7%	-2.7%[11.5 µM]	-15.5%	3.4%	-0.4%
COc1ccc(OC)c(NC(=O)C2CCCCC2C(=O)O)c1 (configuration not stated)	-3.0%	2.1%	-8.4%	-6.2%	-7.8%
O=C(NC1CCCC1)c1ccc2nc(-c3ccco3)c(-c3ccco3)nc2c1	-9.5%	6.5%	?	2.2%	-27.9%
Cc1cc(C)cc(NC(=O)COC(=O)c2n[nH]c3ccccc23)c1	18.2%	-21.0%	-3.1%	-3.5%	15.8µM*
Cc1nc(CS(=O)(=O)c2ccccc2)cc(Sc2ccc(Cl)cc2)n1	-1.7%	7.9%	-2.4%	0.4%	3.98µM*
COc1cc(/C=C2/C(=O)c3cccc([N+](=O)[O-])c3C2=O)c(Br)cc1O	?	14.1µM*	-29.6%	-10.6%	-35.5%
CCN1C(=O)/C(=C2/Sc3ccccc3N2CC)SC1=S	-1.2%	2.4%	10.1%	?	-5.0%
O=C(NC1CC1)c1ccc2snnc2c1	14.8%	-0.4%	-1.9%	-5.8%	-16.7%
COc1ccccc1-c1cccc(-c2nc(C(=O)N3CCCCC3)cc3c2[C@@H](CCO)N(S(=O)C(C)(C)C)C3)c1 (some centres not stated)	-5.6%	.	.	.	.
COCCNC(=O)C1(C)CCN(C(=O)COc2ccc(Cl)cc2Cl)C1 (configuration not stated)	16.6%	.	.	.	.
Cc1cc(C)nc(NN2C(=O)/C(=C/c3ccccc3)SC2=S)n1	37.5%	-2.4%	-26.8%	3.4%	-36.0%
CC1CCCC(C)N1c1nnc(NC(=O)Cn2c(=O)oc3ccccc32)s1 (configuration not stated)	24.7%	4.3%	4.6%	-0.2%	10µM*
O=C(c1ccco1)N1CCN(Cc2c(Cl)cccc2Cl)CC1	-1.2%	2.9%	5.5%	-16.4%	1.6%
CCOc1ccc(/C=C2\SC(=S)NC2=O)cc1OC	7.1%	14.1µM*	8.0%	-1.9%	-33.6%
C/C(CCc1ccc2c(c1)OCO2)=N\NC(=O)c1ccccc1	36.4%	0.2%	0.5%	-7.8%	-12.5%
CCn1c(SCC(=O)Nc2ccc3c(c2)OCO3)nc2c(c1=O)SC(C)C2 (configuration not stated)	-0.7%	-4.9%	4.0%	-1.4%	2.82µM*
